Experimental data: the supplement of paper PMC6555819

tested on: RARb homodimer (NR concentration 270 nM); test: PBM binding z-score (relative to random genomic background probes); higher = stronger binding; sequences stand for … in GC…GCGATTGACAGCGTAGAATGAAGG
Method in brief: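 Each nuclear receptor dimer, without ligand, was incubated for 1 h on custom Agilent 4×180K protein-binding microarrays. Binding was detected with antibodies against each partner (one per run), and scanned fluorescence was regression-normalized. The binding z-scores are referenced to random human genomic background probes.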

Point of comparison: GCTTACGGGTCAAAGGATATAGCATGAATAGAAT, PBM binding z-score 2.26. Against it:
- TAGACTAGGTCATTCAGGGGCCAGTATAGAAAGC — higher, 3.07
- TGTGCTAGGTCAGTTGGTCAGCTAACGAGCTGCC — higher, 2.66
- TTACCACGGTGAAGGTCGTTGATCCCTCTGTAGA — lower, 1.29
- TTACCAAGGTGAGCTGAGGTCGTTCATCCAACTC — lower, 1.81
- ATCGGAAGGTCGACGAGGTGAGTATACACCGTTT — lower, 1.95
- CCAGACAGGTGAAAGGTAACTTAGTCTGGTACGC — lower, 0.975
- AGTCAAAGTTCAGGGCGAGGTAACGTAAAGCACG — higher, 3.56
- TCTGGTTGGTCACGGAGGTCACACACGACGGGTA — higher, 4.58
- TTACCAAGGTTAAGGTCGTTGATCCCTCTGTAGA — higher, 2.57
- CCTCGGAGGACAAGAGGAGGTCAGAGCTGCCAGA — higher, 2.96
- CGTCCAAGGTAAAAGGTCAGTGAAGAGATGACGG — higher, 4.88
- CGTCCAAGGTCAGGGTCAGTGAAAGAGACTCGAA — higher, 4.57
- ATCTCTAGGTAAAGTTCGGTGAAAGATCGATAGA — lower, 0.59
- CAAACTAGGTCGAGGTCAAAGTCGGTTTGTGCCA — higher, 4.43
- CCTAACGGGTCACGAGGTTATAGCACGACGAGCG — higher, 3.65
- CAAACTAGGTCACGAAAGGCCAAAGTCGAATGAC — higher, 4.29
- CGTGCAAGGTCAATGCTAGGTCAGTGAAAGCATT — higher, 4.95
- CCTACTGGGCCATTCAGAGGTCATTGAGCATATG — higher, 4.08
- ATACCAAGGTGATGGTGAGGTCGTTGATACTAAC — lower, 1.83
- CCTTACGGGTCACGAGGTTACAGCACGACGAGCG — higher, 4.03
- GATACAGGGTCAGCTAGAGGCCAGAGTATGGAAA — higher, 3.39
- TGAATGAGGTTAAAGATCAGGGACCGTGGCGTCG — lower, 0.662
- CAAACTTGGTCACGAAAGGTCAAAGTCGAATGAC — higher, 4.71
- GGAACGAGGGCAAAGTTGATTGCATCTGTCGACG — lower, 1.13
- CCTCGGAGGACAGAAGGTCAGAGCGGTCCGCTTT — higher, 3.61
- CAGCCTCGGTCAGGGCCAGTATAGGAGGAACGTT — lower, 1.31
- TCGAGTAGGTTAGTCGAGGCATTCAGCCAACATA — lower, -0.449
- CGTCCAATGTCATAGGAGGTCAGTGAAGACAGAT — higher, 3.62
- GCTGCTTGGTCAGGTTGGTCAGCTAACGGGTACG — lower, 0.727
- GCAGACAGGTGAAGCGCAGGTAACTCAGGGTGGC — lower, -0.151
- GCTAGCAGGCCATTTGGGTCCCTCAATGACGGGC — lower, -0.901
- ATCTCTAGGTTACCAAGTTCAGTGAATGCCGAAC — higher, 2.58
- CGTCCAAGGTCAATGCTAAGTCAGTGAAAGCATT — higher, 3.83
- ATCGAAAGGTCTAGGTGAGTATAGAGAAAGGGAA — lower, 1.12
- CATACAGGGTCAGCTTGGCCAGAGTAGGGACGGC — higher, 3.06
- CCTACTGGGCTACGAAAGGTCATTGATTCAGTGA — higher, 4.59
- ATATGTAGGTTGCATCCGGGTCATTCAGGCTATG — lower, 2.16
- TAGCCTAGGTCATTCAAGGGCCAGTATAGAAAGC — higher, 3.38
- AGAATGAGGATACCAAAGATCAGGGAAACGCTTG — lower, -0.727
